Source: PubChem BioAssay
The list is not random: actives were taken first. Their share in the collection is about 3%.
Sm TGR block: qHTS Assay for the Inhibitors of Schistosoma Mansoni Peroxiredoxins. actives 3% (n = 360,000). Potency, µM (series often up to 114 µM), for inactives: at the top dose activity change, negative = inhibition, hits mostly inhibitors. purified TGR, DTNB reduction, TNB absorbance 405 nm; active = well fitted inhibition curve with a large enough effect; inconclusive = small, poorly fitted or top-dose-only effect; inactive = no such curve, though single readings can be large or run the other way; note: % is set by controls: 0 for no effect and ±100 for the full control effect; nearly all actives have a fitted effect of over 60% in size
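First, TGR (20 nM dispensed) and NADPH were mixed with compound. Second, a 15 min room-temperature incubation followed. Third, further NADPH and then DTNB were added to start the reaction. Finally, TNB absorbance was monitored kinetically.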
SARS PLP yeast: qHTS of Yeast-based Assay for SARS-CoV PLP; S. cerevisiae expressing SARS-CoV PLpro, growth rescue; Potency, µM (top dose mostly 32.9 µM), inactives show at the highest dose activity, positive = growth rescue, actives largely listed as activators; actives 0.19% (n = 330,000); calls by dose curve; note: 0% is about no effect; nearly all actives have a fitted effect of over 55% in size
* = called active by the depositor. Potency is the fitted concentration of half-maximal effect.

How did CN(C)c1cccc(C(=O)OCC(=O)NCc2ccco2)c1 do in these assays?
Sm TGR block: -30.0%; SARS PLP yeast: 16.9%

What do the screens show for `COCCn1c(=S)[nH]c2cc(C(=O)N3CCN(c4ccc(F)cc4)CC3)ccc2c1=O`?
Sm TGR block: -1.5%; SARS PLP yeast: 5.2%

Results for COc1ccc(Cl)cc1NC(=O)C1CCN(S(=O)(=O)c2ccc3c(c2)CC(C)N3C(C)=O)CC1 (centres undefined) ?
Sm TGR block: -1.1%

Results for COc1ccc(NC(=S)N/C(=N/CS(=O)(=O)c2ccccc2)c2ccccc2)cc1 ?
Sm TGR block: 39.8µM*; SARS PLP yeast: -19.8%

How did CCn1ccc2cc(S(=O)(=O)N3CCC(C(=O)NCc4ccc(OC(C)C)cc4)CC3)ccc21 do in these assays?
Sm TGR block: -10.2%

How did CN(C)c1ccc(C(=O)c2ccccc2)cc1 do in these assays?
Sm TGR block: -2.4%; SARS PLP yeast: -12.4%

Results for Cc1nnc(NC(=O)c2ccc(-c3ccc(Cl)cc3)o2)s1 ?
Sm TGR block: -4.7%; SARS PLP yeast: -0.1%

How did CCOC(=O)c1cc(-c2ccc(C)cc2)n(CC(=O)Nc2ccc(OC)cc2OC)c1C do in these assays?
Sm TGR block: 0.6%

How did Cc1ccc(NC(=O)c2cc(N3C(=O)CCC3=O)ccc2N2CCOCC2)cc1 do in these assays?
Sm TGR block: 7.7%; SARS PLP yeast: 0.0%

Results for O=C1c2ccccc2CC1Sc1nnc(-c2ccccn2)o1 (centres undefined) ?
Sm TGR block: 44.7µM*; SARS PLP yeast: 3.5%

Results for CC(=O)/C=C/c1ccc2ccccc2n1 ?
Sm TGR block: 89.1µM*; SARS PLP yeast: -29.0%

What do the screens show for `Cc1ccc(CNC(=O)CN2Cc3ccccc3C2=O)cc1`?
Sm TGR block: -1.2%

Results for Nc1ncnc(Sc2ccc(Cl)cc2)c1[N+](=O)[O-] ?
Sm TGR block: inconclusive; SARS PLP yeast: 4.8%

Results for O=C(/C=C/c1c(Cl)cccc1Cl)n1cccn1 ?
Sm TGR block: 17.8µM*; SARS PLP yeast: -41.4%

How did CC(=O)n1nc(-c2ccco2)nc1SCc1ccccc1 do in these assays?
Sm TGR block: 31.6µM*; SARS PLP yeast: -45.3%

What do the screens show for `Cc1cc(Br)ccc1NC(=O)CCS(=O)(=O)c1cccc2nsnc12`?
Sm TGR block: 3.1%

Results for C[n+]1cccc(C2C(C#N)=C(N)Oc3c2ccc2ccccc32)c1 (centres undefined) ?
Sm TGR block: 39.8µM*; SARS PLP yeast: 3.6%

How did Cc1nnc(SCC(=O)N(C(C)C)C(C)C)[nH]c1=O do in these assays?
Sm TGR block: -0.7%; SARS PLP yeast: 1.7%

How did COc1ccc(CNC(=O)c2nc(SC(C)C)ncc2Cl)cc1 do in these assays?
Sm TGR block: -3.9%

What do the screens show for `CCCN=C1N/C(=C\c2ccco2)C(=O)N1c1ccccc1`?
Sm TGR block: 39.8µM*; SARS PLP yeast: -6.3%

How did CC(=O)NN1C(=O)/C(=C/c2ccc(Br)o2)SC1=S do in these assays?
Sm TGR block: 25.1µM*; SARS PLP yeast: 23.8%

How did CCCCC(=O)NC1(C(F)(F)F)C(=O)Nc2c1c(=O)[nH]c(=O)n2-c1ccc(F)cc1 (centres undefined) do in these assays?
Sm TGR block: 0.5%

What do the screens show for `Cc1ccc(Nc2ccc3nonc3c2[N+](=O)[O-])cc1`?
Sm TGR block: 7.6%; SARS PLP yeast: 0.2%

How did C=CC1=C(C(=O)O)N2C(=O)C(NC(=O)Cc3ccccc3)C2SC1 (centres undefined) do in these assays?
Sm TGR block: 10µM*; SARS PLP yeast: 1.9%

How did Cc1ccccc1C1NC(c2ccccc2C)C([N+](=O)[O-])C(C)(C)C1[N+](=O)[O-] (centres undefined) do in these assays?
Sm TGR block: 30.7%; SARS PLP yeast: 0.4%

How did CCOC(=O)CCSc1n[nH]c(=S)s1 do in these assays?
Sm TGR block: 17.8µM*; SARS PLP yeast: 0.6%

Results for C#CCOCCOCCOCCNc1nc(N2CCN(C(=O)CCCCCCCCCCNC(=O)[C@H]([C@@H](C)CC)n3cc(CCCCN=C(N)N)nn3)CC2)nc(N2CCN(C(=O)CCCCCCCCCCNC(=O)[C@H](CO)n3cc(CCCCCN)nn3)CC2)n1 ?
Sm TGR block: 44.7µM*; SARS PLP yeast: -2.9%

How did COC(=O)c1c(-c2cccs2)csc1NC(=O)COc1ccccc1 do in these assays?
Sm TGR block: -1.3%

What do the screens show for `O=C1c2ccccc2C(=O)C1Cc1cccc2ccccc12`?
Sm TGR block: 56.2µM*; SARS PLP yeast: 0.3%

Results for CC1=C(C(=O)O)N2C(=O)C(NC(=O)CCCC(=O)O)C2SC1 (centres undefined) ?
Sm TGR block: 10.9%; SARS PLP yeast: 0.6%

How did Cc1ccc2nc(N3CCN(c4ccccc4)CC3)c(C=O)c(=O)n2c1 do in these assays?
Sm TGR block: 44.7µM*; SARS PLP yeast: 0.7%

How did Cc1nn(C)c2c1c(C(F)(F)F)cc(=O)n2CC(=O)NC(C)(C)C do in these assays?
Sm TGR block: -0.9%

What do the screens show for `Cc1nc2nc(NC(=O)c3ccc(Cl)cc3)[nH]n2c(=O)c1Cc1ccccc1`?
Sm TGR block: 2.0%

What do the screens show for `CCn1c(SCc2ccccc2Cl)nc(=O)c2c(C(=O)OC)cc(C3CC3)nc21`?
Sm TGR block: 0.9%

What do the screens show for `CCn1c(SCc2c(Cl)cccc2Cl)nnc1-c1nn(-c2ccccc2)ccc1=O`?
Sm TGR block: 100µM*; SARS PLP yeast: -17.2%

How did COc1cccc(N2CC(NC(=O)COc3ccccc3F)CC2=O)c1 (centres undefined) do in these assays?
Sm TGR block: 10.4%

What do the screens show for `COc1ccc(-n2nc([N+](=O)[O-])c(=NCCc3ccc(C)cc3)n2O)cc1`?
Sm TGR block: -27.5%; SARS PLP yeast: -5.0%

How did COc1ccc(C(=O)CCC(=O)Nc2cc(Cl)c(O)c(Cl)c2)cc1 do in these assays?
Sm TGR block: 35.5µM*; SARS PLP yeast: -0.3%

What do the screens show for `CCn1nc(C)cc1-c1nnc(SCC(=O)Nc2ccccc2)n1CCCOC`?
Sm TGR block: 4.9%; SARS PLP yeast: -2.8%

Results for CCN(CC(=O)Nc1ccc(NC(C)=O)cc1)C(=O)c1cccc(S(=O)(=O)N2CCc3ccccc3C2)c1 ?
Sm TGR block: inconclusive; SARS PLP yeast: 11.9%

How did CC(C)/C=C1\CC/C(=C\c2cccnc2)C1=O do in these assays?
Sm TGR block: 25.1µM*; SARS PLP yeast: -12.0%

How did Cc1nnc2c(N3CCN(C(=O)c4ccco4)CC3)nc3ccccc3n12 do in these assays?
Sm TGR block: inconclusive; SARS PLP yeast: -0.4%

Results for O=C(O)CN1C(=O)/C(=C/c2ccc(SCc3ccccc3)o2)SC1=S ?
Sm TGR block: 10µM*; SARS PLP yeast: 4.0%

Results for COc1ccc(N2C(=O)C3C4C=CC(c5ccccc5)(C3C2=O)C2C(=O)N(c3ccc(OC)cc3)C(=O)C42)cc1 (centres undefined) ?
SARS PLP yeast: -1.2%

Results for COc1ccc(S(=O)(=O)Cc2ccc(C(=O)O)o2)cc1 ?
Sm TGR block: -33.2%; SARS PLP yeast: -0.6%

Results for CC1=CC(C)(C)Nc2ccccc21 ?
Sm TGR block: -16.4%; SARS PLP yeast: -0.1%

What do the screens show for `CC(=O)OCC1=C(C(=O)O)N2C(=O)[C@@H](NC(=O)Cc3cccs3)[C@H]2SC1`?
Sm TGR block: inconclusive; SARS PLP yeast: 4.0%

Results for Cc1ccc(C)c(NC(=O)Cn2c(=O)n(Cc3ccc4c(c3)OCO4)c(=O)c3oc4ccccc4c32)c1 ?
Sm TGR block: 3.5%

Results for CCc1ccc(OCc2cc(=O)n3cc(C)sc3n2)cc1 ?
Sm TGR block: 6.3%
